± gives the standard deviation.
Columns and labels:
Details in all cases: modulator concentration 10 µM
[1] = test system: RAW-Dual (murine macrophage reporter line); assay: NF-kB reporter (SEAP) activity fold change vs agonist alone; higher = enhanced NF-kB activity
Outline: (§1)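 RAW-Dual murine macrophage reporter cells were seeded at 50 000 per well in 384-well plates and pre-incubated 1 hour at 37 °C with compound pin-transferred to 10 μM final. After 1 hour, a PRR agonist was added and cells incubated overnight. Supernatant NF-κB (SEAP, QUANTI-Blue, 620 nm absorbance) and IRF (Lucia luciferase, QUANTI-Luc, luminescence) signals were divided by the mean agonist-only control on the same plate to give fold change. Two replicate plates were averaged, with errors by propagation.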

[2] = test system: RAW-Dual (murine macrophage reporter line); assay: IRF reporter (Lucia luciferase) activity fold change vs agonist alone; higher = enhanced IRF activity
Outline: as §1

[3] = test system: RAW-Dual (murine macrophage reporter line); assay: viability score (confluency relative to resting cells, overnight) (fraction); higher = more viable, active = viable (0.7 or more)
Outline: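 RAW-Dual macrophages in 384-well plates were treated overnight with compound at 10 μM final. IncuCyte imaging recorded confluency, and IncuCyte software built two confluency masks across every imaged well. The viability score expresses confluency relative to resting cells and was judged against a cutoff, which a compound met only if both masks exceeded 70% of resting cells.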

[4] = agonist: CpG ODN 1826 0.5 ug/mL

SMILES | NF-kB reporter [1, 4] | NF-kB reporter ([1]; agonist: LPS 0.1 ug/mL) | NF-kB reporter ([1]; agonist: MPLA […]) | IRF reporter ([2]; agonist: 3'3'-cGAMP 10 ug/mL) | IRF reporter ([2]; agonist: LPS 0.1 ug/mL) | IRF reporter ([2]; agonist: MPLA […]) | viability score [3]
CC(C)NCC(O)COc1ccc(CCOCC2CC2)cc1 (stereo not drawn) | 0.927 ± 0.09 | 1.02 ± 0.1 | 1.06 ± 0.04 | 0.907 ± 0.073 | 0.897 ± 0.029 | 0.764 ± 0.098 | 1 (active)
O=C(NCc1cccc(Oc2ccccn2)c1)C1c2ccccc2Oc2ccccc21 | 0.52 ± 0.041 | 1.12 ± 0.088 | 0.883 ± 0.039 | 0.801 ± 0.077 | 1.01 ± 0.12 | 1.11 ± 0.27 | 0.992 (active)
CN(C)CCCN1c2ccccc2Sc2ccc(Cl)cc21 [Prestw-64] | 0.227 ± 0.066 | 1.1 ± 0.059 | 1.94 ± 0.12 | 0.71 ± 0.037 | 2.26 ± 0.33 | 2.24 ± 0.35 | 0.634 (inactive)
O=C(NCc1ccco1)C(=Cc1ccc(-c2ccccc2Cl)o1)NC(=O)c1ccccc1 | 0.57 ± 0.044 | 0.745 ± 0.052 | 0.791 ± 0.07 | 0.476 ± 0.022 | 0.859 ± 0.07 | 0.942 ± 0.11 | 0.996 (active)
COC(=O)c1cc(NC(=O)c2cc(OC)c(OC)cc2[N+](=O)[O-])cc(C(=O)OC)c1 | 0.99 ± 0.1 | 1.03 ± 0.057 | 0.913 ± 0.074 | 0.999 ± 0.063 | 1.59 ± 0.19 | 1.22 ± 0.091 | 1.01 (active)
CC#CCn1c(N2CCC[C@@H](N)C2)nc2c1c(=O)n(Cc1nc(C)c3ccccc3n1)c(=O)n2C | 1.05 ± 0.14 | 1.13 ± 0.22 | 1.02 ± 0.064 | 0.944 ± 0.035 | 1.34 ± 0.38 | 1.14 ± 0.16 | 1.01 (active)
COC(=O)Nn1cnnc1 | 1.03 ± 0.17 | 1.08 ± 0.087 | 0.97 ± 0.095 | 0.984 ± 0.025 | 1.25 ± 0.22 | 1.39 ± 0.24 | 1 (active)
O=S(=O)(Nc1ccc(-c2nc3cccnc3s2)cc1)c1cccs1 | 0.902 ± 0.23 | 0.748 ± 0.23 | 0.566 ± 0.07 | 0.783 ± 0.027 | 0.973 ± 0.37 | 0.892 ± 0.12 | 0.672 (inactive)
Cc1cc(C(=O)N2CCC(Oc3cccc4cccnc34)CC2)c(C)o1 | 1.1 ± 0.073 | 1.1 ± 0.12 | 0.81 ± 0.066 | 1.02 ± 0.092 | 1.07 ± 0.15 | 1.07 ± 0.23 | 1.01 (active)
CCCOc1cccc(C(=O)Nc2scc(-c3ccccc3Cl)c2C(=O)OC)c1 | 0.817 ± 0.1 | 0.827 ± 0.039 | 1.05 ± 0.092 | 1.03 ± 0.059 | 1.54 ± 0.09 | 1.69 ± 0.2 | 1 (active)
Cc1ccccc1C(=O)N1CC(S(=O)(=O)CC(C)C)C1 | 0.961 ± 0.082 | 0.907 ± 0.076 | 0.854 ± 0.052 | 1.04 ± 0.071 | 1.04 ± 0.13 | 0.899 ± 0.38 | 1.02 (active)
COc1cc(C=NNC(=O)CSc2ccccn2)cc(Cl)c1O | 1.16 ± 0.073 | 1.02 ± 0.15 | 0.953 ± 0.026 | 1.04 ± 0.042 | 0.95 ± 0.12 | 0.94 ± 0.18 | 1 (active)
CCCc1cc(=O)oc2cc(OCC(=O)OC)c(Cl)cc12 | 1.1 ± 0.09 | 0.967 ± 0.13 | 1.03 ± 0.041 | 0.96 ± 0.13 | 1.04 ± 0.1 | 1.09 ± 0.18 | 0.998 (active)
CNc1nc(Nc2ccc(C)c(C)c2)c2nccnc2n1 | 0.992 ± 0.063 | 1.03 ± 0.092 | 1.09 ± 0.09 | 0.992 ± 0.069 | 1.01 ± 0.19 | 1.22 ± 0.42 | 0.929 (active)

Source: the supplement of paper PMC10646978
